From PubChem BioAssay AID1868 (National Center for Advancing Translational Sciences (NCATS), 2009)
Screen size: about 270,000 compounds; about 20 (0.007%) were called active. Calls follow the shape of the dose curve; as a rule, active = well fitted inhibition curve with a large enough effect; inconclusive = small, poorly fitted or top-dose-only effect, or effect the other way; inactive = flat fitted curve, though single readings scatter. Not all results are given here.

What follows are compounds tested against Galactokinase (Homo sapiens) (UniProt P51570) (assay: qHTS Assay for Inhibitors of Human Galactokinase (GALK)). Conditions: Purified GALK, Kinase-Glo residual ATP luminescence; series mostly up to 57.5 µM.
Chain of Galactokinase (Homo sapiens) (P51570 whole entry, looked up): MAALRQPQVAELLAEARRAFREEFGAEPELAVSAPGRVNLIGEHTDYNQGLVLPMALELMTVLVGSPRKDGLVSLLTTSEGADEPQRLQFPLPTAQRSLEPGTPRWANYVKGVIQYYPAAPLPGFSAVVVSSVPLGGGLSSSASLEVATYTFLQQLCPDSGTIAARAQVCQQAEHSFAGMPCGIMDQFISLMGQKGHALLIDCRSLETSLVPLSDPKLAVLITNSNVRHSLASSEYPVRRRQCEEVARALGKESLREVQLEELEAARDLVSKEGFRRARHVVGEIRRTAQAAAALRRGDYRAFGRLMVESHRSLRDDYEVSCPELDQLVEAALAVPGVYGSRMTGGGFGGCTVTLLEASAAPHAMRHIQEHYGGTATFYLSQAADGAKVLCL
Description: NIH Molecular Libraries Probe Production Centers Network [MLPCN] NIH Chemical Genomics Center [NCGC] MLPCN Grant: R03 MH085689-01 Assay Submitter (PI): Kent Lai (University of Utah School of Medicine, 50 N Mario Capecchi Drive, Salt Lake City, UT 84132) NCGC Assay Overview: Inherited deficiency of galactose-1-phosphate uridyltransferase (GALT) can result in a potentially lethal disorder called Classic Galactosemia (OMIM 230400). Several lines of evidence indicate that an elevated level of galactose-1-phosphate (gal-1-p), the product of galactokinase (GALK), is a major, if not sole, pathogenic mechanism in patients with classic galactosemia. Therefore, finding inhibitors of GALK is a potential novel therapy for this inherent metabolic disease and is the long term goal of this project. GALK (provided by the assay submitter) was assayed using ATP and D-(+)-Galactose (Sigma-Aldrich cat# G0750) as substrates. Promega Kinase-Glo Plus (cat# V3774) technology was used to detect the residual ATP following kinetic reaction. Briefly, the Kinase-Glo Plus contains Ultra-Glo [2] luciferase and D-luciferin which generates a bioluminescence signal from the remaining ATP.
NCGC Assay Protocol Summary: Three uL/well of ATP-buffer solution (35 uM ATP, 20mM HEPES pH8.0, 5 mM MgCl2, 60 mM NaCl, 1 mM DTT, 0.01% BSA final concentration) was dispensed into 1536-well, assay plates (Greiner, solid white medium-binding plates) with Aurora Discovery BioRAPTR Flying Reagent Dispenser (FRD; Beckton-Dickenson). Compound solution (23 nL) was transferred to the assay plate using the Kalypsys 1536-pin tool. One uL/well GALK-galactose solution (5 nM GALK, 100 uM galactose, 20 mM HEPES pH8.0, 5 mM MgCl2, 60 mM NaCl, 1 mM DTT, 0.01% BSA final concentration) was then added using the FRD yielding a total kinase reaction volume of 4 uL/ well. After 1 hour of room temperature incubation, 4 uL Kinase-Glo Plus reagent was added for a final assay volume of 8 uL/ well. Luminescence was detected with the ViewLux plate reader (Perkin Elmer, Waltham, MA) after 10 min incubation using a 1 sec exposure time and 2x binning.

Structure (SMILES)	outcome
Brc1ccccc1CN1CCC(Cc2ccccc2)CC1	inactive
CC1CCN(C2=NC(=O)/C(=C/c3ccc(O)cc3)S2)CC1	inactive
CC1(C)Cc2c(sc(NC(=O)C(=O)N3CCOCC3)c2C#N)CO1	inactive
COc1cc(Cl)ccc1OCc1cc(C(=O)N2CC[C@@H]3CCCC[C@H]3C2)no1	inactive
CCOc1ccc(CN2CCNC(=O)C2CC(=O)NCCCC2CCCC2)cc1 (configuration not stated)	inactive
CCOc1ccc(S(=O)(=O)N2CCCC(C(=O)N3CCC(C(N)=O)CC3)C2)cc1Cl (configuration not stated)	inactive
C=CCOc1ccc(/C=C/C(=O)OCC(=O)NC2CCCCCC2)cc1	inactive
CN(c1ccccc1)S(=O)(=O)c1ccc(NC(=O)COc2ccccc2)cc1	inactive
Oc1cccc(/C=N/Nc2ccc(Cl)nn2)c1O	inactive
O=C(NCCNc1ccc([N+](=O)[O-])cc1Cl)c1ccccc1F	inactive
COc1ccc(S(=O)(=O)/N=C2\C=C(NS(=O)(=O)c3ccccc3)C(=O)c3ccccc32)cc1	inactive
Cn1c(Nc2cccc(Cl)c2)nc2ccccc21	inactive
CCn1c(=O)c(C(=O)NCc2ccc3c(c2)OCO3)c(O)c2ccccc21	inactive
O=C(Nc1ccc(Cl)c(Cl)c1)c1ccccc1NC(=O)C1CC=CCC1C(=O)O (configuration not stated)	inactive
Cc1cccc(N2CCN(C(=O)CCS(=O)(=O)c3ccc4c(c3)NC(=O)C(C)S4)CC2)c1C (configuration not stated)	inactive
CC(C)(C)NC(=O)C(c1ccc(Cl)cc1)N(CCO)C(=O)c1snc(C(N)=O)c1N (configuration not stated)	inactive
O=C(CN1CCCC1)Nc1sc2c(c1C(=O)Nc1ccccc1)CCCC2	inactive
O=C(N/N=C/c1cccc(OCc2ccccc2)c1)c1ccc(Br)o1	inactive
Cc1cc(C)n(CC(O)COc2ccc(C(C)(C)C)cc2)n1 (configuration not stated)	inactive
COc1ccc(Oc2cn[nH]c2-c2ccc(OC)cc2O)cc1	inactive
CSc1nnc(NC(=O)c2nc(S(=O)(=O)Cc3ccc(C)cc3)ncc2Cl)s1	inactive
Cc1cc(N=Nc2ccc3ccccc3c2)ccc1O	inactive
Cc1ccc(-c2nc(-c3ccncc3)no2)c(C)c1	inactive
CCCNC(=O)CCn1nc(-c2ccccc2)c2ccccc2c1=O	inactive

Structure (SMILES)	outcome
COc1ccc(C(=O)/C=C/c2cccnc2)c(OC)c1	inactive
COc1ccc(S(=O)(=O)N2CCN(C(=O)N(C)C)C2C)cc1 (configuration not stated)	inactive
CN(C)S(=O)(=O)N1CCC(Oc2cccc(C(=O)NCCCC3CCCC3)c2)CC1	inactive
O=C(Nc1ccccc1)c1ccc2c(c1)OCCCO2	inactive
Cc1[nH]n(C(N)=S)c(=O)c1N=Nc1ccc(Cl)cc1Cl	inactive
O=C(NC(=S)Nc1ccc(Cl)cc1Cl)C1CC1	inactive
COc1cccc(CNc2ncc(-c3ccccc3)n2C)c1	inactive
CCOc1ccccc1/C=N/Nc1nc2ccccc2o1	inactive
COc1ccc(CNc2cc(C)cc(C)c2)cc1OC	inactive
Cc1ccc(NC(=O)Nc2cccnc2)cc1	inactive
COc1ccc2cc(C(=O)C3CCCN(C(=O)c4sc(C)nc4C)C3)ccc2c1 (configuration not stated)	inactive
CC(C)(C)C(=O)Nc1ccc(-c2cn3cccnc3n2)cc1	inactive
CC1(C(=O)N/N=C/c2cc3c(cc2Br)OCO3)CC1(Br)Br (configuration not stated)	inactive
c1ccc(Cc2ccc(OCCn3ccnc3)cc2)cc1	inactive
CNS(=O)(=O)c1ccc(NC(=O)Nc2ccc3c(c2)OCO3)cc1	inactive
CC(=O)N(C)c1ccc(NC(=O)Nc2cccc3ccccc23)cc1	inactive
Cc1nonc1NC(=O)c1oc2ccccc2c1C	inactive
O=C(NCCCN1CCOCC1)c1ccc2c(c1)N(Cc1cccc(F)c1)C(=O)c1ccccc1S2	inactive
CSc1ccccc1OCc1cc(C(=O)N2C[C@H]3CC[C@H]2C3)no1	inactive
O=C(CNC(=O)Cc1ccccc1)N=Nc1c(O)[nH]c2ccc(Br)cc12	inactive
O=C(O)Cc1ccc(NC(=O)Nc2cccc3ccccc23)cc1	inactive
COc1ccc(C(=O)NC2=NCCS2)c(OC)c1	inactive
CCCOC1CCCN(C(=O)c2cc(COc3cncc(Cl)c3)on2)C1 (configuration not stated)	inactive
CCc1ccc(C(=O)NC(=S)Nc2ccccc2N2CCOCC2)cc1	inactive

Structure (SMILES)	outcome
Nc1cc(N)nc(SCc2cccc(F)c2)n1	inactive
Cc1ccc(NS(=O)(=O)c2ccc3c(c2)n(C)c(=O)c(=O)n3C)c(C)c1	inactive
COc1ccc(N(Cc2ccc(N(C)C)cc2)C(=O)c2ccc(S(C)(=O)=O)cc2)cc1	inactive
CCCCC(=O)Nc1ccccc1N1CCN(c2ccc(F)cc2)CC1	inactive
CC(=O)Nc1ccc(NC(=O)C2CCCN2S(=O)(=O)c2cccc(C(F)(F)F)c2)cc1 (configuration not stated)	inactive
COc1ccc(-c2noc(CCCC(=O)NC3CCCC3)n2)cc1OC	inactive
O=C(/C=C/c1ccco1)NC(=S)Nc1ccccc1Br	inactive
COc1ccc(CCNC(=O)C2CCCN(S(=O)(=O)c3ccc(OC)cc3)C2)cc1 (configuration not stated)	inactive
Cc1ccnc(NC(=O)CCNS(=O)(=O)c2ccc(C)c(C)c2)c1	inactive
O=C(Nc1nnc(C2CC2)s1)c1cc(Cl)sc1Cl	inactive
COc1ccc(Nc2ncnc3sc(C)cc23)cc1	inactive
O=C(CN1CCC(NC(=O)C2CC2)CC1)Nc1ccccc1[N+](=O)[O-]	inactive
Cc1cccc(C(=O)NC(=S)N(C)C2CCCCC2)c1	inactive
CN(CCO)c1ccc(/C=N/Nc2nncc3ccccc23)cc1	inactive
O=C(NCC(=O)N1CCN(c2ccccc2F)CC1)c1cccs1	inactive
Cc1ccc2nc(N3C(=O)C(O)=C(C(=O)c4ccco4)C3c3cccc(O)c3)sc2c1 (configuration not stated)	inactive
C[n+]1cc(-c2ccccc2)oc1-c1ccccc1	inactive
Cc1cnc(NC(=O)c2ccc(Cl)nc2)s1	inactive
C=CCN1CCN(C(=O)CCCc2ccccc2)CC1	inactive
COc1ccc(N2CCN(S(=O)(=O)c3ccc4c(c3)N(C(C)=O)CCO4)CC2)cc1	inactive
O=C(O)CCC(=O)N(Cc1ccccc1)Cc1ccccc1	inactive
Cc1noc(C)c1CCC(=O)N1CCCC(CO)(Cc2ccccc2)C1 (configuration not stated)	inactive
O=C(c1noc2c1CCCC2)N1CCc2ccccc2C1	inactive
Cc1cccc(NC(=O)c2ccc3c(=O)n(CC4CCCO4)c(=S)[nH]c3c2)c1 (configuration not stated)	inactive
